Reference: PubChem BioAssay AID624330 (Southern Research Specialized Biocontainment Screening …, 2012)
In all, about 340,000 compounds went through this assay and about 2,100 (0.62%) were called active.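 Rule for the calls: active = first-screen hits whose inhibition reached a set limit at any dose in the follow-up dose series; inconclusive = inhibition above the set first-screen limit but never retested; inactive = the rest.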 Only a sample is shown. Potency and affinity values are given separately.

Target: Rac GTPase-activating protein 1 (Homo sapiens) (UniProt Q9H0H5)
Test: blockers of MgcRacGAP-driven Rac1 GTP hydrolysis – biochemical, ADP Hunter fluorescence, primary and confirmatory, confirmation (AID 624330);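 note: fluorescence reports GDP produced by GAP-driven GTP hydrolysis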
Conditions: MgcRacGAP-stimulated Rac1 GTP hydrolysis, at 30 µM, hits give high values, GST-tagged Rac1 F28L mutant substrate

Sequence of Rac GTPase-activating protein 1 (Homo sapiens) (Q9H0H5 whole entry, looked up): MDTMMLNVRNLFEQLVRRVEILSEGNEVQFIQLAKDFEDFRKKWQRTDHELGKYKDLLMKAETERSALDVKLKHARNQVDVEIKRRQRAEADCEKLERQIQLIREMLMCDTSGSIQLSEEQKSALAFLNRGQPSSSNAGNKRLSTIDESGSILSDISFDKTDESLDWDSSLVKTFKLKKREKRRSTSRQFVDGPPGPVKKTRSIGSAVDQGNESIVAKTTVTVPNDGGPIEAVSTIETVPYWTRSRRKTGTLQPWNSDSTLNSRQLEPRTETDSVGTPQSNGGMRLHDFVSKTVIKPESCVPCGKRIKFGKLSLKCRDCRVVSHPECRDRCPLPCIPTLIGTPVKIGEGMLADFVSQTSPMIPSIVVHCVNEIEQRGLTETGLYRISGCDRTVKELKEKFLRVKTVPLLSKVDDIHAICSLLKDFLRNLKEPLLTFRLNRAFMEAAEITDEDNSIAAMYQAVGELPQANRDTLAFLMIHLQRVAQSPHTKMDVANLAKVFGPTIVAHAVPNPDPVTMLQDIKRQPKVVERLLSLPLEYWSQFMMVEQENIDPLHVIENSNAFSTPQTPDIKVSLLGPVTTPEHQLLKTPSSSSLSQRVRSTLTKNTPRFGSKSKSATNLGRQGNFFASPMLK

inhibition, inactive:
COc1cccc(NC(=O)COc2ccc(C(=S)N3CCN(C)CC3)cc2OC)c1 7.49%
Cc1ccc(NC(=O)CSc2nn(-c3ccccc3)c(=S)s2)cc1S(=O)(=O)N(C)C 2.35%
O=C(c1ccccc1F)N1CCN(C(=O)C2CC2)CC1 3.19%
CC1(C)O[C@@H]2[C@H](O1)[C@@H](COS(=O)(=O)O)O[C@H]2n1ccc(=O)[nH]c1=O 2.43%
CC1(C)O[C@@H]2[C@H](O1)[C@@H](COS(=O)(=O)O)O[C@H]2n1cnc2c(=O)[nH]cnc21 7.41%
CC1CN(S(=O)(=O)N(C)C)CCN1S(=O)(=O)N(C)C (stereo not drawn) 5.65%
CCOC(=O)c1c(N)sc(-c2ccccc2)c1C 27.2%
COC(=O)c1c(N)sc(Cc2ccccc2)c1C 7.62%
CC(C)c1ccc(N2C(=O)CC(Sc3ncccn3)C2=O)cc1 (stereo not drawn) 1.68%
CC1=C(C)CS(=O)N(S(=O)(=O)c2ccccc2)C1 (stereo not drawn) 30.6%
O=S(=O)(c1ccccc1)N1CCN(S(=O)(=O)c2ccccc2)C1 3.12%
Cc1cccc(C(=O)NCC(c2ccc(F)cc2)N2CCOCC2)c1 (stereo not drawn) 3.85%
Cc1ccc(C)c(CSc2ncccc2C(=O)O)c1 9.95%
NC(=O)c1ccc2c(c1)OCCO2 -2.13%
O=C(c1ccccc1)c1ccc2c(c1)OCCOCCOCCOCCO2 -8.09%
O=C(Nc1cccnc1)c1cccc(NC(=O)c2ccco2)c1 11.1%
O=C(Nc1cccc(S(=O)(=O)Nc2ccccc2F)c1)c1ccco1 0.67%
N#Cc1cc([N+](=O)[O-])ccc1NCCCn1ccnc1 -2.38%
Cn1c(=O)c2ccccc2n2c(CCl)nnc12 -0.09%
Cc1ccccc1-n1c(=O)c2ccccc2n2c(=O)[nH]nc12 3.11%
CCCCCn1c(=O)c2ccccc2n2c(CCl)nnc12 1.94%
CCOCCCNC(=O)CCc1nnc2n(CCC(C)C)c(=O)c3ccccc3n12 7.91%
Cc1nnc2n(-c3ccccc3)c(=O)c3ccccc3n12 9.66%
Cc1ccccc1-n1c(=O)c2ccccc2n2cnnc12 2.97%
CN1CCN(C(=O)/C(=C/c2ccco2)NC(=O)c2ccccc2)CC1 3.42%
CC1CCCCN1C(=O)NC1CC(=O)N(c2ccc3c(c2)OCCO3)C1 (stereo not drawn) 4.77%
CCCOc1ccc(C(=O)ON=C2CCN(C)CC2)cc1 5.39%
Cc1ccc(-c2csc3ncnc(N4CCN(Cc5ccccc5)CC4)c23)cc1 4.03%
O=C(CN1C(=O)NC2(CCOc3ccccc32)C1=O)c1ccc[nH]1 (stereo not drawn) -0.33%
COc1ccccc1CNc1nc2nc(C)c(Cl)c(=O)n2[nH]1 3.76%
Cc1nc2sc(C(c3cccs3)N3CCN(C(=O)c4ccco4)CC3)c(O)n2n1 (stereo not drawn) 1.66%
CCc1cc(/C(Cc2ccc3ccccc3n2)=N\O)c(O)cc1O 22.8%
Cc1cc(O)cc(O)c1C(=O)Cc1cscn1 7.26%
CCc1cc2c(=O)c(-c3cscn3)coc2cc1O -2.61%
CCc1cc(C(=O)Cc2ccccn2)c(O)cc1O -7.09%
CCc1cc(/C(Cc2ccccn2)=N\Nc2ccccc2)c(O)cc1O 5.83%
Cc1cc(O)c(C(=O)Cc2csc(C)n2)c(O)c1 1.16%
CCOC(=O)N1CCC(=NNC(=O)NC2CCCCC2)CC1 -0.13%
Cn1c(=O)n(C)c2cc(/C=N/N=C3/NC(=O)C(CC(=O)O)S3)ccc21 (stereo not drawn) 11.1%
Nn1c(SCC(=O)NCC2CCCO2)nnc1-c1cc(Cl)ccc1Cl (stereo not drawn) 5.2%
COc1ccccc1OCC(=O)NNC(=O)CSC(=S)N1CCCC1 8.8%
CC(C)C(NC(=O)CNC(=O)OC(C)(C)C)C(=O)NCc1ccc(Cl)cc1 (stereo not drawn) 4.12%
c1ccc(OCCCCN2CCCCC2)cc1 12.9%
CCOc1ccc(OCCN2CCCCC2)cc1 19.4%
COc1ccc(OCCOCCN2CCc3ccccc3C2)cc1 28.9%
CCN1CCN(CCOCCOc2ccccc2)CC1 28.1%
c1ccc(COc2ccc(OCCCN3CCCC3)cc2)cc1 15.1%
COc1ccc(OCCOCCN2CCOCC2)cc1 12.8%
CCOc1cccc(OCCOCCN2CCCC2)c1 25%
CN1CCN(CCOc2ccc(Cc3ccccc3)cc2)CC1 10.6%
CC(Sc1nnc(-c2ccccc2F)n1C)C(=O)NC1CCCCC1 (stereo not drawn) 6.18%
CCOC(=O)c1c(C)sc(Sc2ccc(Cl)cc2[N+](=O)[O-])c1OC 4.34%
Cc1ccnc(SC2CC(=O)N(c3ccc(F)cc3)C2=O)n1 (stereo not drawn) 1.56%
C(=N\N=C\c1ccccn1)/c1ccccn1 3.13%
COc1ccc(CN(C)C(=O)[C@H](Cc2ccccc2)NC(=O)c2ccco2)c(OC)c1 0.3%
COCCCNC(=O)CC1C[C@H](C(=O)N2CCOCC2)[C@@]2(C)c3[nH]c4ccc(OC)cc4c3CCN2C1=O (stereo partly drawn) 8.55%
Cc1ccccc1N(CC(=O)N/N=C/c1cc(Br)c(C)o1)S(C)(=O)=O 4.93%
O=S(=O)(NCCN1CCOCC1)c1ccc2c(c1)OCCO2 3.86%
C/C(=N\NC(=O)C1(C)CC1(Br)Br)c1cccc(NC(=O)c2ccc(C)o2)c1 (stereo not drawn) 5.18%
O=C(C1=NN[C@@H]2C(=O)N(Cc3ccccc3)C(=O)[C@H]12)c1ccc([N+](=O)[O-])cc1 14.7%
COc1ccc(/C=C2\SC(N3CCc4ccccc4C3)=NC2=O)cc1OC 10.4%
O=C(CCC(=O)c1cccs1)NCC(c1ccc(F)cc1)N1CCOCC1 (stereo not drawn) 4.84%
Cc1cccc(N2CCN(C(=O)c3ccc4c(c3)c(C)c(C)n4C)CC2C)c1 (stereo not drawn) -37%
